Records with an inconclusive call do not appear. Active and inactive are the calls of the source. How the source made its calls: active means hit-call score of the fitted dose curve at least 0.9, where 1 is the maximum; inconclusive means response in the unintended direction; inactive means score below 0.9.

Sequence of human Phosphatase and Tensin Homolog (PTEN), PTEN (gene 5728) (P60484 whole entry, looked up): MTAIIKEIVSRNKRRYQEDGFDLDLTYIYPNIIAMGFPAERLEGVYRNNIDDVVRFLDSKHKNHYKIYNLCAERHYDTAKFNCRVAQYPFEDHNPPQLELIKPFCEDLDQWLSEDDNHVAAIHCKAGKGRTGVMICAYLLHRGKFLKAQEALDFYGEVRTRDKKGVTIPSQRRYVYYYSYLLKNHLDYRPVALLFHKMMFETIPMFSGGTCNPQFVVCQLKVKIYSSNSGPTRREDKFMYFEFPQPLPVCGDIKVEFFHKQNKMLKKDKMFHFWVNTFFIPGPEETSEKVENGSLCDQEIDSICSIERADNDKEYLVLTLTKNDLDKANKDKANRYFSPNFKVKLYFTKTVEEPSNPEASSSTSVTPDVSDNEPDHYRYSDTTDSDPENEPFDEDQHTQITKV
Sequence of Tyrosine-protein phosphatase non-receptor type 12 (Homo sapiens) (Q05209 whole entry, looked up): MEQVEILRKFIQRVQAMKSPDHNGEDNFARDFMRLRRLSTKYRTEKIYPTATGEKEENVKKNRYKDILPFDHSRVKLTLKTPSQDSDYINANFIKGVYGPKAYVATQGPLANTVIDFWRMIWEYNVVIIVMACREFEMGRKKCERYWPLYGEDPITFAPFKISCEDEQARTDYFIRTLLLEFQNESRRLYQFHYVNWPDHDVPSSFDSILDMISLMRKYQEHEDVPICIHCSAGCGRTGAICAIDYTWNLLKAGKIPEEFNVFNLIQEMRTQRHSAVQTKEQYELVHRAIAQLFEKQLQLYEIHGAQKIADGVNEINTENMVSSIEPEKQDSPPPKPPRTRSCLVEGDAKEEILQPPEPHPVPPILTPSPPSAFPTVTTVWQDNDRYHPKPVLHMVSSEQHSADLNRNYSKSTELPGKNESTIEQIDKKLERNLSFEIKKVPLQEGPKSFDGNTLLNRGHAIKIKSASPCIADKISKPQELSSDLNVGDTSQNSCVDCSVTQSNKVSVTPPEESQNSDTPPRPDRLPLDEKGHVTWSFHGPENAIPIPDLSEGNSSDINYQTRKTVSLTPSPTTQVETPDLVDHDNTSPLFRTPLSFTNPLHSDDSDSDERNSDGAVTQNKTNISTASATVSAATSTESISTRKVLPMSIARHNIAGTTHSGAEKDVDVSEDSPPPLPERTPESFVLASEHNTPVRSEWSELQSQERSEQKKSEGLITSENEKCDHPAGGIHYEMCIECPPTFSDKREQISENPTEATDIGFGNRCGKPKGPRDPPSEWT
Sequence of Tyrosine-protein phosphatase non-receptor type 11 (Homo sapiens) (Q06124 whole entry, looked up): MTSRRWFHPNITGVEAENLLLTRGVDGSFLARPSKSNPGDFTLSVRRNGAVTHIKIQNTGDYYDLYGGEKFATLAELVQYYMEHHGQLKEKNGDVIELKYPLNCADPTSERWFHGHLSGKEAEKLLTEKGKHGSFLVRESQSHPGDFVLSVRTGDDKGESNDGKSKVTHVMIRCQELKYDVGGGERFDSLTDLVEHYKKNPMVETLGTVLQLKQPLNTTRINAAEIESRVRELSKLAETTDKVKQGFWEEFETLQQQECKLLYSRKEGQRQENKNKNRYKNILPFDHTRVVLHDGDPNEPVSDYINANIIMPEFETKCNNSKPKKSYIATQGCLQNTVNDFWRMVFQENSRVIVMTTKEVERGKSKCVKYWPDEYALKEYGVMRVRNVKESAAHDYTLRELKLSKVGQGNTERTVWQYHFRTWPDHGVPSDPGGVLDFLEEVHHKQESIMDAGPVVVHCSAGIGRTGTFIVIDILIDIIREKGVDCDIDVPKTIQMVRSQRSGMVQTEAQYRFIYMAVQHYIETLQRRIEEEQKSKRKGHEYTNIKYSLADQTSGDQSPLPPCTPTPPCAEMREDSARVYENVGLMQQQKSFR

One assay concerns the target Tyrosine-protein phosphatase non-receptor type 11 (Homo sapiens) (UniProt Q06124). In words: NVS_ENZ_hPTPN11: NovaScreen (NVS) Enzymatic Assay for human Protein Tyrosine Phosphatase Non-receptor Type 11 (PTPN11) (AID 2283202). The method in brief:
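Compounds first tested in duplicate at 25 uM; those reaching ~30% inhibition rerun in singleton concentration-response, top 50 uM. Phosphatase activity measured after 0.5 h by fluorescence with mobility-shift separation, relative to DMSO.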
As to `CC(C)O.CC(C)O.OCCN(CCO)CCO.OCCN(CCO)CCO.[Ti]`, the half-maximal activity concentration (AC50) was 13.6 µM (active). With `O=C1c2ccccc2C(=O)C1C(=O)C(c1ccccc1)c1ccc(Cl)cc1` (stereo not drawn), the AC50 was 9.45 µM (active).

In the case of `COc1nn(C(=O)NS(=O)(=O)c2ccccc2OC(F)(F)F)c(=O)n1C`, the AC50 is 13.3 µM (active). `N#Cc1cccnc1`: the call was inactive. For `CCCCCCCCCCCCc1cccc(S(=O)(=O)O)c1`, the AC50 is 22.5 µM (active).

For another assay, the target named is human Phosphatase and Tensin Homolog (PTEN), PTEN (gene 5728) (UniProt P60484). In words: NVS_ENZ_hPTEN: NovaScreen (NVS) Enzymatic Assay for human Phosphatase and Tensin Homolog (PTEN) (AID 2283203). The method, boiled down:
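Loss of fluorescent product signal after mobility-shift separation reports PTEN activity, recombinant human enzyme, 1 h after compound addition. Single 25 uM duplicate screen, then concentration-response on actives; DMSO baseline.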
In the case of `Cc1ccccc1OP(=O)(Oc1ccccc1)Oc1ccccc1`, the AC50 is 44.9 µM (active). Take `Clc1cccc(Cl)c1Cl`: the molecule was classed as inactive. With `CC(C)O.CC(C)O.OCCN(CCO)CCO.OCCN(CCO)CCO.[Ti]`, the AC50 is 0.493 µM (active). Still for that read-out and setting: then `O=C1c2ccccc2C(=O)C1C(=O)C(c1ccccc1)c1ccc(Cl)cc1` (stereo not drawn), with 15.2 µM (active); and `COc1nn(C(=O)NS(=O)(=O)c2ccccc2OC(F)(F)F)c(=O)n1C`, with 9.29 µM (active). In the case of `COCC(=O)N(c1c(C)cccc1C)[C@H](C)C(=O)OC`, the molecule was called inactive. Same read-out and setting: then `CC(C)(COCC1CO1)COCC1CO1` (stereo not drawn), with “inactive”; and `N#Cc1cccnc1`, with “inactive”. With `CCCCCCCCCCCCOS(=O)(=O)O`, the AC50 is 21.6 µM (active).

Consider `CN(C)C(=S)S`, for which the result was inactive.

Regarding `CCCCCCCCCCCCc1cccc(S(=O)(=O)O)c1`, the AC50 is 12.9 µM (active). On to `CCCCC(CC)COC(=O)Cl` (stereo not drawn), for which the half-maximal activity concentration (AC50) is 4.14 µM (active). On the same count and under the same terms, the value for `Cc1ccccc1OP(=O)(Oc1ccccc1C)Oc1ccccc1C` was 45.1 µM (active). For the molecule `OC(Cc1ccccc1Cl)(Cn1[nH]cnc1=S)C1(Cl)CC1` (stereo not drawn), the outcome was inactive. As for `Cc1cccc(OP(=O)(Oc2cccc(C)c2)Oc2cccc(C)c2)c1`, the molecule was classed as inactive.

For the molecule `Nc1c(Oc2ccccc2)cc(O)c2c1C(=O)c1ccccc1C2=O`, the outcome was inactive.

With `C[C@]12CC[C@@H](O)C[C@@H]1CC[C@@H]1[C@@H]2CC[C@]2(C)C(=O)CC[C@@H]12`, the molecule was classed as inactive.

A further assay concerns the target Tyrosine-protein phosphatase non-receptor type 12 (Homo sapiens) (UniProt Q05209). In words: NVS_ENZ_hPTPN12: NovaScreen (NVS) Enzymatic Assay for human Protein Tyrosine Phosphatase Non-receptor Type 12 (PTPN12) (AID 2283204). As for the experimental part:
NVS_ENZ_hPTPN12 is a biochemical, single-readout assay that uses extracted gene-proteins in a cell-free assay. Measurements were taken 1.33 hours after chemical dosing in a 384-well plate.NVS_ENZ_hPTPN12 is one of one assay component(s) measured or calculated from the NVS_ENZ_hPTPN12 assay. It is designed to make measurements of enzyme activity, a form of enzyme reporter, as detected with fluorescence intensity signals by Fluorescence and electrophoretic mobility shift technology.Data from the assay component NVS_ENZ_hPTPN12 was analyzed into 1 assay endpoint. This assay endpoint, NVS_ENZ_hPTPN12, was analyzed in the positive analysis fitting direction relative to DMSO as the negative control and baseline of activity. Using a type of enzyme reporter, loss-of-signal activity can be used to understand changes in the enzymatic activity as they relate to the gene PTPN12. Furthermore, this assay endpoint can be referred to as a primary readout, because this assay has produced multiple assay endpoints where this one serves a enzymatic activity function. To generalize the intended target to other relatable targets, this assay endpoint is annotated to the phosphatase intended target family, where the subfamily is non-receptor tyrosine phosphatase.
Binding assays used specific radioligands (tritiated, iodinated) with non-radioactive competitive displacement ligands in agonist or antagonist protocols (as indicated) and various reference compounds and inhibitors to titrate specific binding to receptors and transporters. Most enzyme assays (CYPs, kinases, phosphatases, proteases, HDACs) used recombinant protein and specific substrates (fluorescence mostly, some colorimetric and radioactive) and inhibitors, followed by a biochemical separation of substrate and product. All assays for the biochemical HTS were initially run in duplicate at a single concentration (10 uM for CYP450 assays and 25 uM for all others). Assay-chemical combinations meeting a pre-defined threshold (e.g., 30% inhibition and other criteria defined below) were then run in singleton concentration-response format with maximum concentration of 20 uM for CYPs and 50 uM for all others. Each assay was run with positive and negative controls, and concurrent controls on every plate. The follow-up (secondary) screen tested active chemical-pairs in concentration series, as well as a few additional assays not tested in the primary screen, some selected negative inactives, and several cases re-run in the concentration series for confirmatory purposes.
As to `Clc1cccc(Cl)c1Cl`, the result was inactive. In the case of `CC(C)O.CC(C)O.OCCN(CCO)CCO.OCCN(CCO)CCO.[Ti]`, the AC50 was 0.00439 µM (active). Same read-out and setting: then `O=C1c2ccccc2C(=O)C1C(=O)C(c1ccccc1)c1ccc(Cl)cc1` (stereo not drawn), with 20 µM (active); and `COc1nn(C(=O)NS(=O)(=O)c2ccccc2OC(F)(F)F)c(=O)n1C`, with 5.64 µM (active).

In the case of `N#Cc1cccnc1`, the call was inactive. In the case of `CCCCCCCCCCCCc1cccc(S(=O)(=O)O)c1`, the AC50 was 12.8 µM (active).

Values taken from PubChem BioAssay (EPA / NIEHS).
